TLR4-MyD88 BLA = inhibitors of human TLR4-MyD88 binding | O00206+Q99836 | HeLa CL3-4 TLR4/MyD88 BLA complementation, FRET ratio | inhibition, % at 8.4 µM | 200,000 tested, 0.18% active | AID 861; in the data active means inhibition above about 25%
TLR9-MyD88 block = blocks human TLR9 binding to MyD88 | inhibition, % at 4.98 µM | 340,000 tested, 0.21% active | Q9NR96+Q99836 | AID 504734 | CHO BLA complementation TLR9-MyD88, CCF4 FRET ratio;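 active means inhibition above the mean over all tested compounds plus 3 SD, cut at about 21% in these data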
Target sequence (Q99836 whole entry, looked up): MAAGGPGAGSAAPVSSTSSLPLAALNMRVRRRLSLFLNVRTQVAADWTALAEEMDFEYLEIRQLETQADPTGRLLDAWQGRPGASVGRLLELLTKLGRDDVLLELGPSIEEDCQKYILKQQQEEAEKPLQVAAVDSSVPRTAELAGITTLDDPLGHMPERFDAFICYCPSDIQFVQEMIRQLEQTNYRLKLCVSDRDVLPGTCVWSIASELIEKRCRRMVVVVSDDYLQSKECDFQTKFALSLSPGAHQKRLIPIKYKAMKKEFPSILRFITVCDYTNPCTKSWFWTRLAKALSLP
Target sequence (Q9NR96 whole entry, looked up): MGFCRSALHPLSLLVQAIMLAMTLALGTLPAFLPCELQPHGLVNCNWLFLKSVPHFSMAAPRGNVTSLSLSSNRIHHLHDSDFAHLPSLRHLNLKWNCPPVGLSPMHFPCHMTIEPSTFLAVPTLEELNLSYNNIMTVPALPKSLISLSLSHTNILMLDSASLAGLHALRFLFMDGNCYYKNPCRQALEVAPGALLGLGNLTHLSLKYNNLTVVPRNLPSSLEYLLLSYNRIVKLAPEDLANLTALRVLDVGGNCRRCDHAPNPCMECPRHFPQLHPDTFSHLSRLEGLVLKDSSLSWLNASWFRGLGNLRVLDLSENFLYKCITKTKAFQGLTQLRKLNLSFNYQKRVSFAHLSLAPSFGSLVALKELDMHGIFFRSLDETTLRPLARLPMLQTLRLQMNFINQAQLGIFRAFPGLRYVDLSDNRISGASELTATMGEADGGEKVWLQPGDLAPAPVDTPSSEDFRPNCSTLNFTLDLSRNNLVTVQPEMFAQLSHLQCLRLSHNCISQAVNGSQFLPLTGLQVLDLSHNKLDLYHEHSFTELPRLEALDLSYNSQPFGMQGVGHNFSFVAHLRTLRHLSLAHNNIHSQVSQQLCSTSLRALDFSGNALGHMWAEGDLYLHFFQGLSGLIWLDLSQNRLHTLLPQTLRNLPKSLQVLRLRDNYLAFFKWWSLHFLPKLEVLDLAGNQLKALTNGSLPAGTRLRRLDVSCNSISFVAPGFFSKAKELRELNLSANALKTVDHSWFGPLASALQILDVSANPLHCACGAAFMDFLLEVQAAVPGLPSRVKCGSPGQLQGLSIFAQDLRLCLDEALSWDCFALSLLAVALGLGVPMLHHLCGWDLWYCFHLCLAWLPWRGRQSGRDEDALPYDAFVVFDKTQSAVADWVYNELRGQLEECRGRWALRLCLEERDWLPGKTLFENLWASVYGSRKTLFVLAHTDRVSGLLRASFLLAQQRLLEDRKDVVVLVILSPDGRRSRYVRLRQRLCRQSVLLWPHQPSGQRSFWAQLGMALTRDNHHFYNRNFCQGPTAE
A1 inh = inhibitors of the anti-apoptotic protein A1, read as caspase activation; 330,000 tested, 0.066% active; caspase activation, % (no concentration beside the values); MEF A1-2A-BIM cells, Caspase-Glo 3/7 luminescence, 3 h; percent of clofoctol response, vehicle zero;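 active means over half of replicate activation scores above 10%, or exactly half above 10 with the replicate mean above 10; inconclusive means replicate mean below 10 yet half the replicates above 10; inactive means over half of replicates below 10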
NOD2-RIPK2 inh = blocks binding of human NOD2 to RIPK2 | O43353 | CHO BLA complementation NOD2-RIPK2, CCF4 ratio | inhibition, % at 4.98 µM | 360,000 tested, 0.38% active | AID 624267; in the data active means inhibition above about 21%
B2AR ag = activates human beta-2 adrenergic receptor causing internalization | AID 504454 | 340,000 tested, 0.43% active | response, % (no concentration beside the values) | P07550 | Am2.2-beta2AR cells, FAP receptor internalization, flow cytometry;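 active means response above a set limit, near 3 SD of response in nonfluorescent compounds, cut at about 42% in these data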
NTR1 agonist = activates human neurotensin receptor 1 | P30989 | NTR1-U2OS beta-arrestin-GFP spot imaging, agonist mode | activation, % at 20 µM | 330,000 tested, 0.17% active;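 active means activation at or above 40% of the spot to cytoplasm intensity ratio, with at least 20 cells analyzed; inconclusive means wells under 20 cells, flagged as cytotoxic or low count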
NOD2-RIPK2 conf = confirmation of human NOD2-RIPK2 interaction inhibitors; 1,200 tested, 70% active; inhibition, % at 4.98 µM; CHO cells, NOD2-RIPK2 BLA complementation, CCF4 FRET; shares compounds with NOD2-RIPK2 inh; AID 624370;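 active means mean inhibition across replicates above a set limit taken from the earlier primary screen, cut at about 21% in these data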
BLA counter = hits BLA reporter in NOD2-RIPK2 inhibitor counterscreen. shares compounds with NOD2-RIPK2 inh. 1,200 tested, 57% active. CHO BLA reporter, CCF4 FRET ratio. inhibition, % at 4.98 µM;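 active means mean inhibition above the low-control mean inhibition plus three low-control SD, cut at about 11% in these data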
Large screens that a line does not name were inactive (follow-up assays come after a bar, where shown). Rows were chosen to be rich in hits. Some 0.97% of all compounds tested hit in one or more screens of this group.

COc1ccc(/C=N/NC(=O)c2ccc(NC(C)=O)cc2)cc1COc1ccc(F)cc1F	TLR9-MyD88 block 30, NOD2-RIPK2 inh 25 (no result: TLR4-MyD88 BLA) | NOD2-RIPK2 conf inactive | BLA counter inactive
O=C1CC(c2ccc(O)cc2)Oc2cc(O)cc(O)c21 (stereo not given)	none
NS(=O)(=O)c1ccc(NC(=O)c2ccc(-c3ccccc3)cc2)cc1	none (no result: TLR9-MyD88 block, A1 inh, NTR1 agonist)
C#CCOCCOCCOCCNc1nc(N2CCOCC2)nc(N2CCN(C(=O)CCCCCCCCCCNC(=O)[C@H]([C@@H](C)CC)n3cc(CCCCN=C(N)N)nn3)CC2)n1	none (no result: TLR4-MyD88 BLA)
COC1=C(OC)C(=O)C(Sc2ccc3ccccc3c2)=CC1=O	NOD2-RIPK2 inh 25 (no result: TLR4-MyD88 BLA, A1 inh, NTR1 agonist) | NOD2-RIPK2 conf 70 | BLA counter 31
O=C(O)c1cccc(NC(=O)c2ccc3c(c2)C(=O)N(c2ccccc2)C3=O)c1	none (no result: TLR4-MyD88 BLA)
CC(NC(=O)COC(=O)c1cccnc1Cl)C12CC3CC(CC(C3)C1)C2 (stereo not given)	none (no result: TLR4-MyD88 BLA)
COc1ncc(-c2ccc(N3C(c4ccc([N+](=O)[O-])cc4)=Cc4ccccc4C3CC(C)=O)cc2)cn1 (stereo not given)	NOD2-RIPK2 inh 34 (no result: TLR4-MyD88 BLA, TLR9-MyD88 block, A1 inh, B2AR ag, NTR1 agonist) | NOD2-RIPK2 conf inactive | BLA counter 18
Cc1cc(=O)[nH]c(SCc2cc(=O)n3nc(C)sc3n2)n1	none
Fc1ccc(C2=CC(c3ccco3)n3ncnc3N2)cc1 (stereo not given)	TLR9-MyD88 block 35, NOD2-RIPK2 inh 36 | NOD2-RIPK2 conf inactive | BLA counter 12
COc1c(O)c(=O)n2c3ccccc3c3ccnc1c32	NOD2-RIPK2 inh 26 (no result: TLR4-MyD88 BLA) | NOD2-RIPK2 conf inactive | BLA counter 18
COc1ccc(C(NC(=O)C2CCN(CCCc3ccccc3)CC2)c2ccccn2)cc1 (stereo not given)	none (no result: TLR4-MyD88 BLA, TLR9-MyD88 block, A1 inh, B2AR ag, NTR1 agonist)
Cc1ccc(-c2cn3nc(-c4ccccc4)c(-c4ccccc4)nc3n2)cc1	none (no result: TLR4-MyD88 BLA, TLR9-MyD88 block)
CCCCCc1cc(=O)oc2c(C(CCN3CCCC3)c3cc(OC)c(OC)c(OC)c3)c(OC)cc(OC)c12 (stereo not given)	none (no result: TLR4-MyD88 BLA)
Cc1c(C(=O)c2ccc3c(c2)OCO3)ccc2c1OCO2	none (no result: TLR4-MyD88 BLA, A1 inh, NTR1 agonist)
Cn1cc(/C=C/C(=O)c2ccccc2)c2ccccc21	NOD2-RIPK2 inh 25 (no result: TLR4-MyD88 BLA) | NOD2-RIPK2 conf 25 | BLA counter 28
c1ccc(-c2sc3ccccc3c2-c2ccc(OCCN3CCCC3)cc2)cc1	NOD2-RIPK2 inh 23, B2AR ag 68 (no result: TLR4-MyD88 BLA) | NOD2-RIPK2 conf inactive | BLA counter inactive
COc1cccc(C2=CC(c3ccccc3)n3ncnc3N2)c1 (stereo not given)	none (no result: TLR9-MyD88 block, NOD2-RIPK2 inh, B2AR ag)
COc1ccc(NC(=O)N(CCN2CCCC2)Cc2cc3cc(OC)c(OC)cc3[nH]c2=O)cc1	none
COc1nn(-c2ccccc2)c(=O)c(Cl)c1Cl	NOD2-RIPK2 inh 27 (no result: TLR4-MyD88 BLA) | NOD2-RIPK2 conf 27 | BLA counter inactive
CCOC(=O)Nc1ccc2c(c1)N(C(=O)CCN(CC)CC)c1ccccc1CC2	none (no result: TLR4-MyD88 BLA)
CC1(C)Cc2c(sc3c2C(=O)N(c2ccccc2)C2=NCCCN23)CO1	none
N=C1/C(=C\c2ccc(-c3ccc(C(=O)O)cc3)o2)C(=O)N=C2SC=C(c3ccccc3)N12	none (no result: TLR4-MyD88 BLA, A1 inh, NTR1 agonist)
Cc1cccc(C)c1NC(=O)C(C1CC1)n1c(=O)c(-c2cc3ccccc3[nH]2)nc2ccccc21 (stereo not given)	NOD2-RIPK2 inh 47 (no result: TLR4-MyD88 BLA, TLR9-MyD88 block, A1 inh, B2AR ag, NTR1 agonist) | NOD2-RIPK2 conf 42 | BLA counter 67
O=C(CN1CCN(S(=O)(=O)c2ccc(Br)cc2)CC1)N/N=C/c1ccc(Cl)c([N+](=O)[O-])c1	NOD2-RIPK2 inh 33 | NOD2-RIPK2 conf 32 | BLA counter inactive
O=C(Cc1csc(Nc2nc(=S)[nH]c3ccccc23)n1)NCCCN1CCN(c2ccccc2F)CC1	NOD2-RIPK2 inh 47 | NOD2-RIPK2 conf 46 | BLA counter 54
Cn1c(=O)c2c(=O)cc(NNC(=O)CC#N)[nH]c2n(C)c1=O	none
C/C(=N\S(=O)(=O)c1ccc(C)cc1)N(C)C	none (no result: TLR4-MyD88 BLA)
CCOCCCNC(=O)/C(C#N)=C/c1ccc([N+](=O)[O-])o1	NOD2-RIPK2 inh 26 | NOD2-RIPK2 conf 54 | BLA counter 27
CCN(CC)Cc1c(O)ccc2cc(-c3nc4ccccc4n3C)c(=O)oc12	NOD2-RIPK2 inh 29 (no result: TLR4-MyD88 BLA) | NOD2-RIPK2 conf 35 | BLA counter 56
N#CC(=C1C=C(Br)C(=NO)C=C1Cl)c1cccc2ccccc12	NOD2-RIPK2 inh 41 (no result: TLR4-MyD88 BLA, A1 inh, B2AR ag, NTR1 agonist) | NOD2-RIPK2 conf 58 | BLA counter 30
CCC(Oc1ccccc1)C(=O)N(Cc1ccccc1)c1ccccn1 (stereo not given)	none
CCOC(=O)Nc1ccc2c(c1)N(C(=O)CCN(CC)CC)c1ccccc1S2=O (stereo not given)	NOD2-RIPK2 inh 31 (no result: TLR4-MyD88 BLA) | NOD2-RIPK2 conf inactive | BLA counter inactive
O=CNc1ccc2c3c(cccc13)-c1ccccc1-2	NOD2-RIPK2 inh 29 (no result: TLR4-MyD88 BLA, A1 inh, NTR1 agonist) | NOD2-RIPK2 conf 24 | BLA counter 38
CCN(CC)c1ccc(C=C(c2nnnn2-c2ccc(C)cc2)c2nnnn2-c2ccc(C)cc2)cc1	NOD2-RIPK2 inh 22 | NOD2-RIPK2 conf 28 | BLA counter 34
CCOC(=O)C1CCCN(S(=O)(=O)c2ccc3c4c(cccc24)C(=O)N3CC)C1 (stereo not given)	NOD2-RIPK2 inh 27 (no result: TLR4-MyD88 BLA) | NOD2-RIPK2 conf 25 | BLA counter 25
Cc1ccccc1NC(=O)c1ccc(-n2cncn2)nc1	none
O=C1N/C(=C/c2ccc(N3CCOCC3)o2)C(=O)N1c1cccc(Cl)c1	A1 inh inconclusive, NOD2-RIPK2 inh 33 | NOD2-RIPK2 conf 22 | BLA counter inactive
O=C(O)c1ccc(-c2noc(-c3cccc(C(F)(F)F)c3)n2)cc1	A1 inh inconclusive (no result: TLR4-MyD88 BLA)
COc1cc(C(=O)NNC(=O)CCOc2cccc(Br)c2)cc(OC)c1OC	none (no result: TLR4-MyD88 BLA)
O=C(NCc1cccc(OC(F)(F)F)c1)c1cccc2c1C(=O)c1ccc(-c3ccc(F)cc3OCc3ccccc3)cc1S2(=O)=O	none (no result: TLR4-MyD88 BLA)
O=C(NCc1ccccc1)C1Cc2c(-c3ccc(Cl)cc3)ccnc2O1 (stereo not given)	NOD2-RIPK2 inh 21 (no result: TLR4-MyD88 BLA, TLR9-MyD88 block, A1 inh, B2AR ag, NTR1 agonist) | NOD2-RIPK2 conf inactive | BLA counter inactive
COc1cc(NC(=O)CSc2nnc3ccccn23)cc(OC)c1	none (no result: TLR4-MyD88 BLA)
Cc1ccc(C(=O)/C=C/c2cn(CN3CCN(C)CC3)c3ccccc23)cc1	NOD2-RIPK2 inh 24 | NOD2-RIPK2 conf 26 | BLA counter 38
O=C1c2cccc(O)c2C(=O)c2c(O)cccc21	none (no result: TLR9-MyD88 block, NOD2-RIPK2 inh, B2AR ag)
CC1(C)Cc2c(sc3nc(-c4cc5ccccc5o4)n(N)c(=O)c23)CO1	NOD2-RIPK2 inh 23 | NOD2-RIPK2 conf inactive | BLA counter inactive
CC1CCN(C(=O)/C(=C/c2ccccc2Cl)c2ccccc2)CC1	none
CC(C)(C)C(=O)Cn1ncc(Cl)c(Cl)c1=O	none (no result: A1 inh, NTR1 agonist)
CC(=O)C[C@H](O)CC(=O)[C@@H]1OC(=O)[C@H](C)C/C=C\Cc2ccccc21	none (no result: TLR4-MyD88 BLA)
COc1ccccc1Nc1nc2c(s1)CCC2	none

Compound activity deposited in PubChem BioAssay by several laboratories.
